Screening data from PubChem.
MsrA inh: bovine MsrA enzyme inhibitors, primary screen, biochemical, absorbance, HTS; Methionine sulfoxide reductase A (Bos taurus); 0.75% of 360,000 active; inhibition, % at 15.5 µM; purified bovine MsrA, absorbance read-out; in the data active means inhibition above about 4.5%;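 further: 0% = vehicle wells with enzyme and 100% = reference inhibitor wells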
SMARCA2 activ: SMARCA2 (BRM) function activators, primary screen, cell-based, luminescence, high throughput. activation, % at 9.1 µM. AID 652017, 2013. MG213 cells, MMTV-luciferase reporter, dexamethasone, overnight. 1% of 370,000 active; in the data active means activation above about 7.8%;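 further: 0% = vehicle wells and 100% = reference activator wells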
ABCB6 inh 2: ABCB6 transporter inhibitors, primary screen, K562-ABCB6 cells, flow cytometry, MLPCN library; ATP-binding cassette sub-family B member 6 (Homo sapiens), Q9NP58; K562-ABCB6 porphyrin accumulation, 1 h; stronger effect = lower value; fluorescence ratio to DMSO, % at 10 µM; 0.19% of 360,000 active;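 active means fluorescence ratio to DMSO below 75%, the collection mean minus 3 SD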;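 further: signal is porphyrin accumulated inside mitochondria; 100% equals median channel fluorescence of DMSO control wells; lower ratio means ABCB6 inhibition with less porphyrin fluorescence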
bovine MsrA act: bovine MsrA enzyme activators, primary screen, biochemical, absorbance, HTS; Methionine sulfoxide reductase A (Bos taurus); purified bovine MsrA, absorbance read-out; activation, % at 10.6 µM; 0.3% of 360,000 active; in the data active means activation above about 7.5%;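 further: 0% = vehicle and 100% = reference activator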
MsrA activ conf: bovine MsrA activators, retest, confirmation, biochemical, absorbance, HTS | shares compounds with bovine MsrA act | purified bovine MsrA, absorbance read-out | activation, % at 10.6 µM | 12% of 1,000 active; in the data active means activation above about 4%;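 further: enzyme coupled to thioredoxin and thioredoxin reductase with NADPH; 0% = vehicle wells and 100% = reference activator wells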
Numbers without * were called inactive; / = no result given. An excerpt weighted towards active compounds, which were near 2.1% of everything screened.

SMILES	MsrA inh	SMARCA2 activ	ABCB6 inh 2	bovine MsrA act	MsrA activ conf
O=c1c2cc(F)ccc2sn1-c1ccccc1	0.3	4.5	99.0	15.0*	9.8*
O=C(COC(=O)C1(c2ccc(Cl)cc2)CCCC1)Nc1ncc(C(F)(F)F)cc1Cl	-0.2	-2.4	113.0	8.8*	3.4
CC(C)CC1NC(=O)N(CC(=O)Nc2ccc3c(c2)OCCO3)C1=O (centres undefined)	-1.0	-1.4	107.0	12.6*	-3.8
O=C(Nc1ccc(Cl)cc1)OC1CCC12CCC(c1ccccc1)CC2 (centres undefined)	/	-1.5	/	/	/
CC(C)C[C@H]1CN(CCCC[C@@H]2CNC(=O)C(=O)N2CCc2ccccc2)C(=O)C(=O)N1Cc1ccccc1	0.6	-3.9	93.0	19.1*	-4.2
O=C(Nc1nc2ncccn2c1-c1ccc(C(F)(F)F)cc1)C1CC1	/	-4.1	/	/	/
CN(C)CCCn1c2c(c(SCC(=O)Nc3cccc4ccccc34)nc1=O)CCCC2	-0.7	0.7	93.0	11.2*	0.5
O=C(NCCc1ccc(Cl)cc1)C(=O)Nc1cc2c3c(c1)CC(=O)N3CCC2	0.1	-0.7	95.0	16.7*	-1.9
Cc1ccccc1N=C1NC(=O)/C(=C/c2cccn2C)S1	1.8	0.7	101.0	8.1*	-1.9
CC1=C(C(N)=O)C(c2ccc(Cl)c(Cl)c2)n2ncnc2N1 (centres undefined)	0.5	-2.0	102.0	7.9*	-0.9
O=C(CNC(=O)c1ccncc1)N/N=C/c1ccc(Br)cc1	-0.5	-2.5	95.0	-1.7	/
O=C(COc1ccccc1)N1CCCCCCC1	-0.1	-1.1	98.0	-3.0	/
COc1ccc(S[C@]2(C(=O)N3CCN(C(C)=O)CC3)CC(=O)N(S(=O)(=O)c3ccc(F)cc3)[C@@H]2c2ccc(OC)cc2)cc1	/	-1.9	/	/	/
COc1cc(C(=O)N=c2sccn2C)c([N+](=O)[O-])cc1OC	2.4	-1.8	98.0	-4.6	/
COc1cccc(C(c2nnnn2C(C)(C)C)N2CCN(C/C=C/c3ccccc3)CC2)c1OC (centres undefined)	0.2	-5.1	100.0	-2.0	/
COc1ccccc1NC(=O)OC[C@@H]1CSCCS(=O)(=O)N1	-0.8	-5.4	/	/	/
CC(C)CN1C(=O)C[C@@]2(C(=O)N(C)c3ccc(NS(=O)(=O)C4CC4)cc32)C1c1ccccc1 (some centres undefined)	/	-1.6	/	/	/
CCOC(=O)C1(Cc2ccccc2)CCN(Cc2csc(C(C)=O)c2)CC1	2.3	-3.7	102.0	9.8*	-1.2
O=c1[nH]c(=S)[nH]cc1Oc1ccc(Cl)cc1	0.4	-2.6	99.0	9.0*	4.2*
COc1ccccc1C(=O)NCCC(=O)NCCOc1ccccc1	-0.9	-1.6	93.0	0.1	/
Cc1ccc(-c2cc(C(=O)NN=Cc3ccc(F)cc3)[nH]n2)cc1C	/	-3.6	/	/	/
COCC(=O)Nc1cccc2ccccc12	2.5	-1.9	94.0	10.9*	-0.8
CN(C)S(=O)(=O)c1cccc(-n2sc3ccccc3c2=O)c1	-0.8	3.3	101.0	7.7*	8.9*
CC1(C(=O)NC2CCCCCC2)CCN1C(=O)C1(c2ccccc2)CC1 (centres undefined)	-1.9	-3.1	97.0	0.2	/
O=C(C1CCN(c2ncnc3c2sc2cccc(F)c23)CC1)N1CCN(Cc2ccc(F)cc2)CC1	/	-7.8	/	/	/
SMILES	MsrA inh	SMARCA2 activ	ABCB6 inh 2	bovine MsrA act	MsrA activ conf
Cn1c(-c2sccc2OCc2ccc(Cl)cc2Cl)n[nH]c1=S	0.7	-4.6	91.0	16.7*	-0.8
COC(=O)c1cc(S(=O)(=O)N2CCCN(C(C)=O)CC2)cn1C	/	0.1	/	/	/
Cc1noc(C)c1COc1ccccc1C(=O)NCCc1ccc(S(N)(=O)=O)cc1	-0.1	0.7	98.0	7.8*	-2.0
CCOc1ccc(CCNS(=O)(=O)c2c(C)nc3sccn3c2=O)cc1OCC	1.7	-1.3	97.0	-0.6	/
CCOC(=O)c1cc2c(=O)n3cccc(C)c3nc2n(CC(C)C)c1=NC(=O)c1ccco1	2.3	4.3	96.0	-2.6	/
Cc1ccccc1-n1sc2cc(F)ccc2c1=O	0.8	-0.9	98.0	14.6*	9.7*
O=C(NCc1ccccc1)c1ccc2c(=O)n(CC3CCCO3)c(=S)[nH]c2c1 (centres undefined)	0.9	-2.5	98.0	12.8*	3.1
CN(C)S(=O)(=O)c1ccc(Cl)c(NC(=O)COC(=O)CNS(=O)(=O)c2c(F)cccc2F)c1	-0.5	-0.3	98.0	8.8*	0.7
CN1CCN(C(=O)CCN2C(=O)S/C(=C/c3ccc(Cl)cc3)C2=O)CC1	3.7	-1.5	90.0	-12.2	/
CCOC(=O)c1csc(NC(=O)C2CCCN(S(=O)(=O)c3cc(OC)ccc3OC)C2)n1 (centres undefined)	/	-5.6	/	/	/
COC1=CC(=O)c2c(ccc3ncnc(N)c23)C1=O	1.7	-10.6	161.0	35.4*	30.3*
O=C(CSc1ncccn1)Nc1ccc2c(c1)OCO2	0.6	-0.7	117.0	-3.5	/
COc1ccccc1C(=O)NCCC(=O)NCCCSc1ccccc1	0.4	1.0	101.0	9.8*	-0.3
CC(=O)Nc1ccc(S(=O)(=O)N2CCN(C(=O)C(=O)c3cccc(C(F)(F)F)c3)CC2)cc1	0.6	-5.5	/	/	/
Cc1ccc2[nH]c3c(c2c1)CN(C(=O)CN1CCSCC1)CC3	0.3	2.2	/	/	/
S=C(NCCc1ccccc1)N1CCC2CC1c1cc(-c3ccc4c(c3)OCO4)ccc12 (centres undefined)	-1.0	1.5	91.0	-5.0	/
CCOC(=O)[C@]12CCCC=C1N(CCCOC)C(=O)[C@@H]2CC(=O)NCc1cccc(C(F)(F)F)c1	/	-0.4	/	/	/
CC(NC(=S)Nc1c(Br)cccc1OC(F)F)C(C)(C)C (centres undefined)	-0.5	0.0	94.0	9.0*	-0.3
CCN1CCN(c2ccc(S(=O)(=O)N3CCCCC3)cc2NC(=O)c2cccc(C)c2)CC1	-0.5	-1.6	103.0	9.3*	-1.8
COc1cccc(-c2cc3nc4c(c(NCC(C)(C)CN(C)C)n3n2)CCCC4)c1	1.6	-3.1	106.0	-0.7	/
COc1cccc(CC(=O)OCC(=O)c2cc(OC)c(OC)c(OC)c2)c1	-0.8	0.4	101.0	8.7*	-2.4
O=c1[nH]c(CN2CCN(c3ccccc3O)CC2)nc2ccccc12	-1.1	-0.1	101.0	1.2	/
O=C(O)c1ccccc1NS(=O)(=O)c1ccc(NN=Cc2ccc(F)cc2)c([N+](=O)[O-])c1	/	/	97.0	-4.8	/
CN(C)/C=C1\Oc2ccc3ccccc3c2C1=O	-0.7	-7.0	99.0	-4.7	/
CCOC(=O)c1cnc2c(OC)cccc2c1N1CCN(c2ccccc2OC)CC1	-0.4	-1.6	93.0	8.5*	-0.7
O=C(Nc1ccc(C(=O)O)cc1)/C(=C\c1ccco1)NC(=O)c1ccc(Br)o1	2.3	-2.6	95.0	-4.6	/
O=C(NC(c1ccc(-c2ccccc2)cc1)c1cnccn1)C1CCN(Cc2cccc(C(F)(F)F)c2)CC1 (centres undefined)	/	/	98.0	0.8	/
O=C(CNc1ccc2ccccc2c1)N/N=C/c1ccc([N+](=O)[O-])o1	2.2	-1.4	98.0	8.3*	-0.8
O=C1C(=O)c2cccnc2-c2ncccc21	-2.2	-15.0	95.0	95.0*	76.0*
COc1ccc(-c2csc(NC(=O)C3=COCCO3)n2)cc1OC	0.1	6.8	100.0	10.5*	-2.3
